Measurements reported in the supplement of paper PMC10981050.
Where “and” joins values, the source holds several entries; their conditions need not be identical. Equal entries are not always repeated.

Experiments:
Assay in all cases: cell viability relative to vehicle control; higher = less cytotoxic
Conditions in all cases: 10 µM
K562 = system: K562
In short: (§1)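 Each screen used CRISPR-edited mutant and wild-type clones from four leukaemia lines. Compounds were acoustically dispensed at a single 10 µM dose, and CellTiter-Glo luminescence was read after 48 h with the supernatant first removed. Viability was analysed in Genedata Screener and given as percent of the on-plate vehicle control.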

MARIMO = system: MARIMO
In short: as §1

MOLM14 = system: MOLM14
In short: as §1

OCI-AML2 = system: OCI-AML2
In short: as §1

| SMILES | cell viability (K562; SRSF2 genotype: SRSF2 P95H/wt) | cell viability (K562; SRSF2 genotype: SRSF2 wt/wt) [%] | cell viability (MARIMO; SRSF2 genotype: SRSF2 P95H/wt) [%] | cell viability (MARIMO; SRSF2 genotype: SRSF2 wt/wt) [%] | cell viability (MOLM14; SRSF2 genotype: SRSF2 P95H/wt) [%] | cell viability (MOLM14; SRSF2 genotype: SRSF2 wt/wt) [%] | cell viability (OCI-AML2; SRSF2 genotype: P95H/wt) [%] | cell viability (OCI-AML2; SRSF2 genotype: wt/wt) [%] |
| --- | --- | --- | --- | --- | --- | --- | --- | --- |
| CCCc1nc2c(C)cc(-c3nc4ccccc4n3C)cc2n1Cc1ccc(-c2ccccc2C(=O)O)cc1 [Telmisartan (Micardis)] | 103% and 107% | 99.5 | 112 | 117 | 110 | 103 | 108 | 128 |
| Cc1c(F)cc(C(=O)NC2CC2)cc1-c1ccc(C(=O)NCC(C)(C)C)cn1 [Losmapimod] | 92% and 93.7% | 97.8 | 95.7 | 103 | 94.1 | 100 | 86.7 | 95.5 |
| OC(CN1CCN(c2cccc(Cl)c2)CC1)C(c1ccccc1)c1ccccc1 (configuration not stated) | 84.9% and 91.9% | 91.3 | 84.2 | 90.6 | 86.9 | 94.5 | 86.9 | 89.1 |
| Nc1nc(CC(=O)Nc2ccc(CCNC[C@H](O)c3ccccc3)cc2)cs1 [Mirabegron (YM178)] | 102% and 111% | 107 | 103 | 114 | 101 | 103 | 110 | 93.1 |
| C[C@@H](O)[C@H]1C(=O)N2C(C(=O)O)=C(S[C@@H]3CN[C@H](CNS(N)(=O)=O)C3)[C@H](C)[C@H]12 [Doripenem Hydrate] | 95.8% and 101% | 94.1 | 94.6 | 101 | 103 | 97.5 | 96.4 | 99 |
| CCCN[C@H]1CCc2nc(N)sc2C1 [Pramipexole (Mirapex)] | 102% and 81.8% | 83.3 | 81.9 | 83.9 | 71.3 | 84.3 | 80.9 | 87.8 |
| COc1cc(Nc2ncc(F)c(Nc3ccc4c(n3)NC(=O)C(C)(C)O4)n2)cc(OC)c1OC | 99.2% and 103% | 104 | 83.7 | 85.8 | 22.3 | 19.6 | 41.2 | 47.7 |
| COc1ccc2c(c1)[C@]1(C[C@H]1c1ccc3c(/C=C/c4ccc(CN5C[C@@H](C)O[C@@H](C)C5)cc4)n[nH]c3c1)C(=O)N2 | 13.4% and 27.5% | 17.7 | 30.9 | 29.3 | 14.5 | 10.7 | 11.6 | 20.3 |
| C[C@H](CCC(=O)O)[C@H]1CC[C@H]2[C@@H]3[C@H](O)C[C@@H]4C[C@H](O)CC[C@]4(C)[C@H]3C[C@H](O)[C@]12C [Sodium cholate] | 103% and 101% | 94.5 | 88.2 | 96.6 | 89.8 | 93.4 | 88 | 96.5 |
